# Laboratory results reported in PubChem BioAssay (NCI).
# Values joined by “and” are separate entries in the source; they are usually repeats but may differ in a detail not shown here. Equal entries are not always repeated. About 83,000 compounds went through this panel and 20% of them were active in at least one assay; those are over-represented in the sample as a whole.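 Cell lines were cultured in 96-well plates, exposed to a single compound concentration, and assessed for percent growth 48 hours later.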 Active and inactive are the calls of the source. The calls were made as follows: active = growth percent below 10; inactive = the rest.
# Experiments:
# Assay in all cases: NCI-60 one-dose screen, 48 h (100 = growth as untreated, 0 = no growth, -100 = all killed)
# Settings in all cases: 10 µM unless noted
# NCI-H23 lung = test system: NCI-H23 lung
# NCI-H226 lung = test system: NCI-H226 lung
# NCI-H322M lung = test system: NCI-H322M lung
# HOP-62 NSCLC = test system: HOP-62 NSCLC
# NCI-H460 lung = test system: NCI-H460 lung
# HOP-92 NSCLC = test system: HOP-92 NSCLC
# NCI-H522 lung = test system: NCI-H522 lung
# A549/ATCC NSCLC = test system: A549/ATCC NSCLC
# 786-0 renal = test system: 786-0 renal
# COLO 205 colon = test system: COLO 205 colon
# DU-145 prostate = test system: DU-145 prostate
# K-562 leukemia = test system: K-562 leukemia
# MALME-3M melanoma = test system: MALME-3M melanoma
# MDA-MB-231 breast = test system: MDA-MB-231 breast
# RXF 393 renal = test system: RXF 393 renal
# SF-268 CNS = test system: SF-268 CNS
# SF-295 CNS = test system: SF-295 CNS
# SF-539 CNS = test system: SF-539 CNS
# UACC-257 melanoma = test system: UACC-257 melanoma
# M14 melanoma = test system: M14 melanoma
SMILES,growth (NCI-H23 lung),growth (NCI-H226 lung),growth (NCI-H322M lung),growth (HOP-62 NSCLC),growth (NCI-H460 lung),growth (HOP-92 NSCLC),growth (NCI-H522 lung),growth (A549/ATCC NSCLC),growth (786-0 renal),growth (COLO 205 colon),growth (DU-145 prostate),growth (K-562 leukemia),growth (MALME-3M melanoma),growth (MDA-MB-231 breast),growth (RXF 393 renal),growth (SF-268 CNS),growth (SF-295 CNS),growth (SF-539 CNS),growth (UACC-257 melanoma),growth (M14 melanoma)
CCCCCN(CCCCC)CC(O)c1cc2c(c3ccccc13)CCCC2 (stereo not drawn),31.5% (inactive) and 40.8% (inactive),69.8% (inactive) and 53.2% (inactive),71.3% (inactive) and 38.5% (inactive),36.2% (inactive) and 75.6% (inactive),38.7% (inactive) and 25.8% (inactive),-14.4% (active),53% (inactive) and 50.1% (inactive),71.1% (inactive) and 59.9% (inactive),39.1% (inactive) and 27.2% (inactive),40.7% (inactive),75.5% (inactive) and 80.2% (inactive),23.5% (inactive) and 24.7% (inactive),65.4% (inactive) and 74.3% (inactive),8.63% (active) and 59.1% (inactive),26% (inactive) and 87.5% (inactive),86.7% (inactive) and 80% (inactive),55.5% (inactive),68.8% (inactive) and 52% (inactive),71.9% (inactive) and 71.5% (inactive),
COc1ccccc1NC(=O)OCC#CCOC(=O)Nc1ccccc1OC,101% (inactive) and 95.5% (inactive),97.8% (inactive) and 90.5% (inactive),112% (inactive) and 98.4% (inactive),102% (inactive) and 91.8% (inactive),110% (inactive) and 94.7% (inactive),83.1% (inactive),80.2% (inactive) and 76.8% (inactive),101% (inactive) and 87% (inactive),108% (inactive) and 88.2% (inactive),107% (inactive) and 120% (inactive),146% (inactive) and 96.5% (inactive),75% (inactive) and 57.3% (inactive),96.6% (inactive),102% (inactive) and 105% (inactive),102% (inactive) and 90.3% (inactive),116% (inactive) and 89.4% (inactive),105% (inactive) and 94% (inactive),99.9% (inactive) and 91.6% (inactive),100% (inactive) and 91.1% (inactive),
C#CCN(C)Cc1ccccc1,106% (inactive) and 104% (inactive),91.6% (inactive) and 95.2% (inactive),99.3% (inactive) and 450% (inactive),93.5% (inactive) and 89.6% (inactive),110% (inactive) and 104% (inactive),100% (inactive),100% (inactive) and 92.5% (inactive),102% (inactive) and 101% (inactive),95.5% (inactive) and 70.4% (inactive),108% (inactive) and 122% (inactive),111% (inactive),95.9% (inactive) and 94.2% (inactive),100% (inactive) and 305% (inactive),106% (inactive) and 89.6% (inactive),114% (inactive) and 96.6% (inactive),107% (inactive) and 99.5% (inactive),108% (inactive) and 98.1% (inactive),97.8% (inactive),105% (inactive),
CNC(=O)c1cccc(-c2ccc3c(N4CCOC[C@@H]4C)nc(N4CCOC[C@@H]4C)nc3n2)c1,18.3% (inactive) and 10.2% (inactive),-11.5% (active) and -2.84% (active),6.83% (active) and -14.6% (active),-3.27% (active) and -14.6% (active),11.4% (inactive) and 9.46% (active),-25.3% (active) and -21.5% (active),10.4% (inactive) and -11.1% (active),4.83% (active) and -7.57% (active),0.967% (active) and -5.74% (active),4.53% (active) and -11.4% (active),12.2% (inactive),25.3% (inactive) and 12.6% (inactive),-32.1% (active) and -46.6% (active),6.14% (active) and 4.21% (active),-28.8% (active) and -33.9% (active),9.04% (active) and 13.7% (inactive),-37.4% (active) and -36.6% (active),-26.5% (active) and -40.2% (active),-21.2% (active) and -25.5% (active),
O=C1c2ccccc2C(=O)N1/N=C/c1ccc2c(c1)OCO2,120% (inactive),101% (inactive),95.1% (inactive),104% (inactive),112% (inactive),74.4% (inactive),64.5% (inactive),87.7% (inactive),104% (inactive),99.5% (inactive),116% (inactive),99.8% (inactive),110% (inactive),87.2% (inactive),107% (inactive),103% (inactive),129% (inactive),101% (inactive),99.7% (inactive),
CC(=O)Nc1cc(S(=O)(=O)O)cc2cc(S(=O)(=O)O)c(N=Nc3ccccc3)c(O)c12,96.3% (inactive) and 101% (inactive),99.7% (inactive) and 105% (inactive),112% (inactive) and 91.9% (inactive),140% (inactive) and 98.6% (inactive),104% (inactive) and 103% (inactive),82% (inactive) and 102% (inactive),112% (inactive) and 82.3% (inactive),108% (inactive) and 97% (inactive),106% (inactive) and 103% (inactive),99.7% (inactive) and 109% (inactive),118% (inactive) and 114% (inactive),107% (inactive) and 84.6% (inactive),110% (inactive) and 99.4% (inactive),100% (inactive) and 104% (inactive),107% (inactive) and 113% (inactive),107% (inactive) and 100% (inactive),105% (inactive) and 110% (inactive),105% (inactive),115% (inactive) and 94.5% (inactive),
O=CC(O)C(O)C(O)CO (stereo not drawn),13.3% (inactive) and 100% (inactive),93.9% (inactive) and 101% (inactive),101% (inactive) and 96.6% (inactive),114% (inactive) and 97.6% (inactive),98.7% (inactive) and 111% (inactive),119% (inactive),33.4% (inactive),102% (inactive),104% (inactive) and 97.6% (inactive),97.7% (inactive) and 106% (inactive),107% (inactive) and 108% (inactive),114% (inactive) and 99.3% (inactive),122% (inactive),92.5% (inactive) and 125% (inactive),104% (inactive),107% (inactive) and 100% (inactive),121% (inactive),88.1% (inactive) and 111% (inactive),106% (inactive),
CC(C(=O)O)n1cc(C#N)c(=O)[nH]c1=O (stereo not drawn),108% (inactive) and 111% (inactive),93.3% (inactive) and 94.8% (inactive),112% (inactive) and 111% (inactive),92.5% (inactive) and 98.8% (inactive),115% (inactive) and 112% (inactive),93.2% (inactive) and 98.4% (inactive),98.8% (inactive) and 93.9% (inactive),103% (inactive) and 108% (inactive),119% (inactive) and 101% (inactive),103% (inactive) and 112% (inactive),124% (inactive) and 107% (inactive),104% (inactive),102% (inactive) and 116% (inactive),109% (inactive) and 103% (inactive),110% (inactive) and 115% (inactive),96.8% (inactive) and 99.7% (inactive),93.3% (inactive) and 102% (inactive),95.8% (inactive) and 102% (inactive),89% (inactive) and 108% (inactive),120% (inactive) and 107% (inactive)
CN(C)c1ccc(/C=C(\C#N)c2ccccc2)cc1,29.3% (inactive) and 36.4% (inactive) and 44.1% (inactive),92.4% (inactive) and 60.5% (inactive) and 73% (inactive),64% (inactive) and 57.1% (inactive) and 47.6% (inactive),48.3% (inactive) and 31.4% (inactive) and 36.6% (inactive),11.2% (inactive) and 20.8% (inactive) and 12.2% (inactive),53.9% (inactive) and 39.5% (inactive) and 14% (inactive),-50% (active) and 2.73% (active) and 5.2% (active),24.3% (inactive) and 31.2% (inactive) and 24.9% (inactive),44.7% (inactive) and 42.3% (inactive) and 45.6% (inactive),-2% (active) and -7.08% (active),15.7% (inactive) and 38.1% (inactive),11.3% (inactive) and 14% (inactive) and 23.9% (inactive),53.7% (inactive) and 51.2% (inactive) and 57.3% (inactive),55.7% (inactive) and 50.3% (inactive) and 48.9% (inactive),-6.38% (active) and -3.64% (active),43.5% (inactive) and 61.1% (inactive) and 56% (inactive),-18.9% (active) and 23.5% (inactive) and 17% (inactive),-2.9% (active) and -3.11% (active) and -13.1% (active),20.1% (inactive) and 66.6% (inactive) and 56.6% (inactive),19.1% (inactive) and 30.2% (inactive) and 24% (inactive)
